The results in this text go back to PubChem BioAssay (EPA / NIEHS).

Results filed as inconclusive are left out. Activity calls are given as the source filed them. How the source made its calls, unless noted: active means hit-call score of the fitted dose curve at least 0.9, where 1 is the maximum; inactive means score below 0.9.

Read-out in test [1]: Transforming Growth Factor (TGFB1), TGFB1 (gene 7040)
Kind of test: LTEA_HepaRG_TGFB1: Life Technologies and Expression Analysis (LTEA) Assay for Transforming Growth Factor (TGFB1) Transporter using HepaRG (AID 2283533). Conditions: mRNA level, 48 h; actives raise or lower the signal. Put shortly:
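HepaRG, 48 h post-plating, switched to serum-free induction medium; chemicals 100 uM top, half-log, 8 pts, 0.5% DMSO, dup; 48 h exposure; RNA → Fluidigm TaqMan qRT-PCR; norm ACTB/GAPDH/POLR2A; bidirectional fit vs DMSO.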

Read-out in another test: TIMP1, TIMP1 (gene 7076)
Kind of test: LTEA_HepaRG_TIMP1: Life Technologies and Expression Analysis (LTEA) Assay for TIMP1 using HepaRG (AID 2283534).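 Further: TaqMan qRT-PCR signal normalized to ACTB GAPDH and POLR2A housekeeping genes.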 Conditions: mRNA level, 48 h; actives raise or lower the signal. Put shortly: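 Readout is TIMP1 mRNA level measured by qRT-PCR and normalized to three housekeeping genes. Human HepaRG cells were treated for 48 h in duplicate at eight concentrations up to 100 uM (0.5% DMSO); gain or loss fitted against DMSO.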

Read-out in test [2]: Tumor necrosis factor receptor 1 (TNFRSF1A), TNFRSF1A (gene 7132)
Nature of the test: LTEA_HepaRG_TNFRSF1A: Life Technologies and Expression Analysis (LTEA) Assay for Tumor necrosis factor receptor 1 (TNFRSF1A) using HepaRG (AID 2283535). Particulars: mRNA level, 48 h; actives raise or lower the signal. An outline of the steps:
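Read-out is TNFRSF1A transcript level by TaqMan qRT-PCR, normalized to three housekeeping genes, scored as gain or loss of signal versus 0.5% DMSO. Human HepaRG cells received test chemicals for 48 h at up to 100 uM (half-log series).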

Read-out in test [3]: Thyroid Hormone Responsive (THRSP), THRSP (gene 7069)
Kind of test: LTEA_HepaRG_THRSP: Life Technologies and Expression Analysis (LTEA) Assay for Thyroid Hormone Responsive (THRSP) using HepaRG (AID 2283536). Conditions: mRNA level, 48 h; actives raise or lower the signal. Put shortly: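 THRSP transcript quantified by Fluidigm qRT-PCR against three housekeeping genes after 48 h chemical exposure of HepaRG cells in serum-free induction medium; eight-point half-log series, top 100 uM, 0.5% DMSO vehicle, duplicate wells.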

Read-out in test [4]: Cellular tumor antigen p53 (Homo sapiens) (UniProt P04637)
Kind of test: LTEA_HepaRG_TP53: Life Technologies and Expression Analysis (LTEA) Assay for Tumor Protein P53 (TP53) using HepaRG (AID 2283537). Particulars: mRNA level, 48 h; actives raise or lower the signal. An outline of the steps:
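HepaRG, 48 h exposure, top 100 uM, half-log 8-point, 0.5% DMSO vehicle, duplicates. Read: TP53 mRNA by TaqMan qRT-PCR, normalised to ACTB/GAPDH/POLR2A; bidirectional fit vs DMSO.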

Read-out in test [5]: UDP glucuronosyltransferase (UGT1A1), UGT1A1 (gene 54658)
Nature of the test: LTEA_HepaRG_UGT1A1: Life Technologies and Expression Analysis (LTEA) Assay for UDP glucuronosyltransferase (UGT1A1) using HepaRG (AID 2283538). Particulars: mRNA level, 48 h; actives raise or lower the signal. An outline of the steps:
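HepaRG, 48 h chemical exposure (top 100 uM, half-log 8-pt, 0.5% DMSO vehicle), duplicate wells; qRT-PCR (TaqMan, Fluidigm array) for UGT1A1 mRNA, housekeeping-normalized; bidirectional curve fit vs DMSO baseline.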

Read-out in test [6]: UDP glucuronosyltransferase (UGT1A6), UGT1A6 (gene 54578)
Kind of test: LTEA_HepaRG_UGT1A6: Life Technologies and Expression Analysis (LTEA) Assay for UDP glucuronosyltransferase (UGT1A6) using HepaRG (AID 2283539). Particulars: mRNA level, 48 h; actives raise or lower the signal. An outline of the steps:
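HepaRG, 48 h post-plating switch to serum-free induction medium; chemical 48 h, 100 uM top, half-log x8, duplicate, 0.5% DMSO. Phenobarbital 1mM induction control. UGT1A6 mRNA by TaqMan qRT-PCR; gain/loss fit vs DMSO.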

Read-out in test [7]: X-box binding protein 1 (XBP1), XBP1 (gene 7494)
Kind of test: LTEA_HepaRG_XBP1: Life Technologies and Expression Analysis (LTEA) Assay for X-box binding protein 1 (XBP1) using HepaRG (AID 2283540). Conditions: mRNA level, 48 h; actives raise or lower the signal. An outline of the steps: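 Transcript levels of XBP1, measured by qRT-PCR and normalised to three housekeeping genes, were fitted bidirectionally relative to 0.5% DMSO controls. Human HepaRG cells received eight-point half-log dilutions from 100 uM for 48 h.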

Test [8] can be described thus: LTEA_HepaRG_LDH_cytotoxicity: Cytotoxicity Assessment in the Life Technologies and Expression Analysis (LTEA) Assay (AID 2283563; active means hit-call score of the fitted dose curve at least 0.9, where 1 is the maximum;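 on AC50: LDH activity released into spent culture medium as a marker of cell death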). Put shortly:
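Cells were thawed and plated for 48 h. Medium was then replaced with serum-free induction medium. Chemicals (8 half-log points, maximum 100 uM, 0.5% DMSO) were added in duplicate for 48 h, after which spent medium was assayed for LDH.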

Test [9] in a line: ATG_XTT_Cytotoxicity: Cytotoxicity Assessment in the Attagene TRANS-FACTORIAL HepG2 Assay (AID 2283584; active means hit-call score of the fitted dose curve at least 0.9, where 1 is the maximum). An outline of the steps:
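Cells: human HepG2, transiently transfected with MRTU reporter constructs. Exposure 24 h. Readout: XTT, cell number. Baseline/neg ctrl DMSO; loss-of-signal scored.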

Cellular tumor antigen p53 (Homo sapiens), sequence (P04637 whole entry, looked up): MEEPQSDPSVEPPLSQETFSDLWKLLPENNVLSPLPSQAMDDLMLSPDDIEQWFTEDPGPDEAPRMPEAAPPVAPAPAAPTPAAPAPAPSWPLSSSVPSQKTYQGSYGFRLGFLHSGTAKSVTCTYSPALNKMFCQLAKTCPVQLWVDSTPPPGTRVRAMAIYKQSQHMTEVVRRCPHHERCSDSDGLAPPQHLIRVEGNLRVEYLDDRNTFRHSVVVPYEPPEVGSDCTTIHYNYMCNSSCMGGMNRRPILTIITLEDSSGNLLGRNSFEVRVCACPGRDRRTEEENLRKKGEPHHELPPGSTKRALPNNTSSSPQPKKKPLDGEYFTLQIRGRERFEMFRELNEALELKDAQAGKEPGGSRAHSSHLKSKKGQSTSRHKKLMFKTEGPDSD

Turning to `CC(=O)OC[C@H]1O[C@@](COC(C)=O)(O[C@H]2O[C@H](COC(C)=O)[C@@H](OC(C)=O)[C@H](OC(C)=O)[C@H]2OC(C)=O)[C@@H](OC(C)=O)[C@@H]1OC(C)=O`, the outcome in test [1] is “inactive”; with TIMP1, TIMP1 (gene 7076), “inactive”; in [2] it was “inactive”; in test [3] it was “inactive”; in [4], “inactive”; in [5] it was “inactive”. Moreover, the result in test [6], in [7], in [8] and in test [9] was inactive.
Take `CCCCC(CC)COC(=O)CCCCCCCCC(=O)OCC(CC)CCCC` (stereo not drawn): the outcome in test [1] was “inactive”; with TIMP1, TIMP1 (gene 7076) it was “inactive”; in test [2], “inactive”; in test [3], “inactive”; in [4], “inactive”; in test [5], “inactive”. Moreover, the molecule was called inactive in test [6], in test [7] and in [9].
In the case of `C=CCCCCCCCCC(=O)O`, the outcome in test [1] is “inactive”; in the test with TIMP1, TIMP1 (gene 7076) it was “inactive”; in test [2], “inactive”; in test [3] it was “inactive”; in test [4] it was “inactive”; in test [5], “inactive”. Moreover, the result in test [6], in test [7] and in [8] was inactive.
For the molecule `O=C1CCCCCN1`, the outcome in test [1] is “inactive”; with TIMP1, TIMP1 (gene 7076), “inactive”; in test [2] it was “inactive”; in [3], “inactive”; in [4], “inactive”; in [5] it was “inactive”. For the same molecule, the molecule was called inactive in test [6], in test [7], in [8] and in test [9].
By AC50 is commonly meant the midpoint of the concentration-response curve, whichever way the signal moves. Take `COc1cccc(-c2ccc(/C=C\CN3CCCCCC3)cc2Cl)c1`: the AC50 was 87.3 µM (active) in test [1], 83.4 µM (active) in [5], 80.4 µM (active) in test [6] and 68.8 µM (active) in test [8]. Besides, the result in [2], in test [3], in test [4] and in [7] was inactive.
`CCCN(C1CCN(C(=O)C2CCNCC2)CC1)[C@@H]1CCc2ccc(OC)cc2C1`: the outcome is “inactive” in [1]; “inactive” in the test with TIMP1, TIMP1 (gene 7076); “inactive” in test [2]; “inactive” in test [4]. Further, the AC50 in [3] is 80.1 µM (active); in test [5] it was 69.3 µM (active); in test [6], 81 µM (active); in [7], 28.2 µM (active); in test [8], 76.1 µM (active).
With `CNCc1ccc(NC(=O)c2c[nH]c3c2C(=O)CCC3)cc1`, the result in test [1], in test [2], in test [3], in [4], in test [5] and in [6] was inactive. Besides, the molecule was classed as inactive in test [7] and in test [8].
Consider `CC(C)CCCCCCOC(=O)c1ccc(C(=O)OCCCCCCC(C)C)c(C(=O)OCCCCCCC(C)C)c1`, for which the outcome in test [1] is “inactive”; in the test with TIMP1, TIMP1 (gene 7076) it was “inactive”; in [2], “inactive”; in test [3], “inactive”; in test [4] it was “inactive”; in test [5], “inactive”. For the same molecule, the outcome in [6], in test [7] and in [8] was inactive.
As for `O=C(O)CCN(C1(C(=O)NO)CCCC1)S(=O)(=O)c1ccc(Oc2ccc(F)cc2)cc1`, the molecule was classed as inactive in test [1], in test [2], in test [3], in test [4], in test [5] and in test [6]. For the same molecule, the molecule was classed as inactive in [7] and in test [8].
Regarding `C1=CCCC=CCCC=CCC1`, the outcome is “inactive” in test [1]; “inactive” with TIMP1, TIMP1 (gene 7076); “inactive” in test [3]; “inactive” in test [4]; “inactive” in [5]; “inactive” in test [6]. The molecule was called inactive in test [7] and in test [8].
Turning to `O=C(O)c1cccc(Oc2ccccc2)c1`, the outcome is “inactive” in test [1]; “inactive” with TIMP1, TIMP1 (gene 7076); “inactive” in test [2]; “inactive” in [3]; “inactive” in [4]; “inactive” in test [5]. Also, the call in test [6], in test [7], in test [8] and in test [9] was inactive.
On to `COc1ccc(/C=C/S(=O)(=O)NC(=O)c2ccc(C)cc2Cl)cc1`, for which the outcome in test [1] is “inactive”; with TIMP1, TIMP1 (gene 7076), “inactive”; in [2], “inactive”; in test [3], “inactive”; in [4] it was “inactive”; in test [5], “inactive”. The result in [6], in test [7] and in test [8] was inactive.
For the molecule `CCN(C(=O)c1cc(C)cc(OC[C@H](C)Nc2ccncc2)c1)C(C)C`, the molecule was classed as inactive in [1], in test [6] and in test [7]. The AC50 is 0.172 µM (active) in [2]; 6.4 µM (active) in test [3]; 9.37 µM (active) in test [4]; 6.7 µM (active) in [5]; 49.7 µM (active) in test [8].
As to `CCC(C)(C)C(=O)O[C@H]1C[C@@H](C)C=C2C=C[C@H](C)[C@H](CC[C@@H]3C[C@@H](O)CC(=O)O3)[C@H]21`, the outcome is “inactive” in [1]; “inactive” with TIMP1, TIMP1 (gene 7076); “inactive” in test [2]; “inactive” in [4]; “inactive” in [5]; “inactive” in test [6]. The call in test [7], in test [8] and in test [9] was inactive. In addition, the AC50 in test [3] was 25.4 µM (active).
For `Cn1cnc([N+](=O)[O-])c1Sc1ncnc2nc[nH]c12`, the AC50 was 12.8 µM (active) in test [1], 10.7 µM (active) in test [3], 0.754 µM (active) in test [5] and 3.9 µM (active) in [6]. The outcome with TIMP1, TIMP1 (gene 7076) is “inactive”; in test [2], “inactive”; in [4] it was “inactive”; in [7], “inactive”; in [8], “inactive”; in [9] it was “inactive”.
As to `CC[C@H]1CC[C@H](NCc2cc3c(cc2OC)[C@H]2C[C@H]2C(=O)N3C)[C@H](c2ccccc2)N1`, the molecule was classed as inactive in test [1], in test [2], in test [4], in test [6], in test [7] and in test [8]. The figures for the AC50 in [3] and in test [5] were 29.3 µM (active) and 19 µM (active), respectively.
Take `O=C(NS(=O)(=O)/C=C/c1ccccc1)c1ccc(F)cc1Cl`: the molecule was called inactive in test [1], in test [2], in test [4], in test [6], in test [8] and in [9]. Further, the values for the AC50 in test [3], in test [5] and in test [7] were 0.502 µM (active), 17.1 µM (active) and 26.3 µM (active), respectively.
Consider `CCn1nc(Cc2ccccc2)cc1C1CCN(C[C@H]2C[C@H](N(C)[C@@H](C(=O)O)C(C)C)C[C@@H]2c2cccc(F)c2)CC1`, for which the AC50 in test [1] was 73.3 µM (active). For the same molecule, the molecule was called inactive in test [2], in test [3], in [4], in test [5], in [6] and in test [7]. Further, the outcome in [8] was inactive.
For the molecule `On1ccccc1=S`, the result in [1], in [2], in test [3], in test [4], in test [5] and in [6] was inactive. In addition, the call in test [7], in [8] and in [9] was inactive.
With `COC(=O)c1c(Cl)c(Cl)c(C(=O)OC)c(Cl)c1Cl`, the call in test [1], in test [2], in [3], in test [4], in [5] and in test [6] was inactive. In addition, the outcome in [7] and in [8] was inactive.
In the case of `CCCCCCCCO`, the call in [1], in [2], in [3], in test [4], in test [5] and in test [6] was inactive. The result in test [7] and in test [8] was inactive.
As to `Cc1ccc(O)cc1`, the molecule was classed as inactive in [1], in test [2], in [3], in test [4], in test [5] and in [6]. For the same molecule, the result in test [7] and in [8] was inactive.
